Read-out in experiment [1]: TIMP metallopeptidase inhibitor 1 (TIMP1), TIMP1 (gene 7076)
Briefly: BSK_hDFCGF_TIMP1: BioMAP Diversity Plus: hDFCGF Assay for TIMP metallopeptidase inhibitor 1 (TIMP1) Biomarker Activity (AID 2283062). Particulars: primary human foreskin fibroblasts; actives raise or lower the signal. A digest of the protocol: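 Fibroblasts from human foreskin are treated with test chemical and harvested at 24 h. TIMP-1 is quantified by ELISA, and gain or loss of signal is scored against DMSO.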

Read-out in experiment [2]: Monokine induced gamma interferon (MIG), CXCL9 (gene 4283)
The experiment is described as follows: BSK_hDFCGF_MIG: BioMAP Diversity Plus: hDFCGF Assay for Monokine induced gamma interferon (MIG) Biomarker Activity (AID 2283063). Particulars: primary human foreskin fibroblasts; actives raise or lower the signal. A digest of the protocol:
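MIG signal, determined by ELISA, reflects 24 h chemical exposure of human skin primary fibroblasts. DMSO serves as negative control and baseline.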

Read-out in experiment [3]: Matrix Metallopeptidase 1 (MMP1), MMP1 (gene 4312)
Briefly: BSK_hDFCGF_MMP1: BioMAP Diversity Plus: hDFCGF Assay for Matrix Metallopeptidase 1 (MMP1) Biomarker Activity (AID 2283064). The conditions noted are these: primary human foreskin fibroblasts; actives raise or lower the signal. A digest of the protocol: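 MMP1 levels quantified by ELISA 24 h after dosing human dermal fibroblast cultures, with parallel SRB total-protein staining for overt cytotoxicity. Data fitted in both directions against DMSO baseline.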

Read-out in experiment [4]: Vascular cell adhesion molecule 1 (VCAM1), VCAM1 (gene 7412)
The experiment is described as follows: BSK_hDFCGF_VCAM1: BioMAP Diversity Plus: hDFCGF Assay for Vascular cell adhesion molecule 1 (VCAM1) Biomarker Activity (AID 2283065).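 On AC50: VCAM-1 protein level quantified by ELISA after 24 h chemical exposure.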 Particulars: primary human foreskin fibroblasts; actives raise or lower the signal. A digest of the protocol:
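Cells are dosed, cultured for 24 h, then VCAM-1 is quantified by ELISA; signal increases and decreases are both fitted relative to DMSO.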

Read-out in experiment [5]: Plasminogen activator inhibitor-1 (PAI1), SERPINE1 (gene 5054)
Briefly: BSK_hDFCGF_PAI1: BioMAP Diversity Plus: hDFCGF Assay for Plasminogen activator inhibitor-1 (PAI1) Biomarker Activity (AID 2283066). Particulars: primary human foreskin fibroblasts; actives raise or lower the signal. A digest of the protocol:
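ELISA readout of PAI-1 from primary human skin fibroblast cultures, 24 h after compound addition. Gain or loss of signal was fitted bidirectionally against DMSO baseline.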

Read-out in experiment [6]: Intercellular Adhesion Molecule 1 (ICAM1), ICAM1 (gene 3383)
The experiment is described as follows: BSK_KF3CT_ICAM1: BioMAP Diversity Plus: KF3CT Assay for Intercellular Adhesion Molecule 1 (ICAM1) Biomarker Activity (AID 2283067). The conditions noted are these: primary human keratinocytes with fibroblasts; actives raise or lower the signal. A digest of the protocol:
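Dose the keratinocyte/fibroblast co-culture, wait 24 h, measure ICAM-1 by ELISA, then fit increases or decreases against DMSO. Cytotoxicity is checked in parallel cultures by SRB total-protein staining.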

Read-out in experiment [7]: Interferon-gamma inducible Protein 10 (IP10), CXCL10 (gene 3627)
The experiment is described as follows: BSK_KF3CT_IP10: BioMAP Diversity Plus: KF3CT Assay for Interferon-gamma inducible Protein 10 (IP10) Biomarker Activity (AID 2283068). Particulars: primary human keratinocytes with fibroblasts; actives raise or lower the signal. A digest of the protocol:
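KF3CT co-culture (keratinocytes + foreskin fibroblasts), 24 h compound, IP-10 by ELISA; bidirectional fit vs DMSO baseline.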

Experiment [8] is described as follows: BSK_KF3CT_SRB: Viability Assessment in the BioMAP Diversity Plus: KF3CT Assay (AID 2283069). Particulars: primary human keratinocytes with fibroblasts. A digest of the protocol: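 Cytotoxicity was gauged by SRB staining (0.1% SRB, 10% TCA fixation, 560 nm) of parallel cultures at 24 h. The cells were primary human skin keratinocytes co-cultured with fibroblasts, and activity was fitted in both directions against DMSO.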

Read-out in experiment [9]: Interleukin-1 alpha (IL1a), IL1A (gene 3552)
Briefly: BSK_KF3CT_IL1a: BioMAP Diversity Plus: KF3CT Assay for Interleukin-1 alpha (IL1a) Biomarker Activity (AID 2283070). Particulars: primary human keratinocytes with fibroblasts; actives raise or lower the signal. A digest of the protocol: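 IL-1a was detected by ELISA 24 h after chemical treatment of a co-culture of human skin keratinocytes and foreskin fibroblasts. Gain or loss of signal was fitted against the DMSO baseline.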

Read-out in experiment [10]: TIMP metallopeptidase inhibitor 2 (TIMP2), TIMP2 (gene 7077)
The experiment is described as follows: BSK_KF3CT_TIMP2: BioMAP Diversity Plus: KF3CT Assay for TIMP metallopeptidase inhibitor 2 (TIMP2) Biomarker Activity (AID 2283071). Particulars: primary human keratinocytes with fibroblasts; actives raise or lower the signal. A digest of the protocol: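 ELISA readout of TIMP-2 in keratinocyte plus foreskin fibroblast co-cultures (human skin primary cells), 24 h post-dose. Gain or loss of signal fitted relative to DMSO.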

Read-out in experiment [11]: Transforming growth factor beta 1 (TGFb1), TGFB1 (gene 7040)
The experiment is described as follows: BSK_KF3CT_TGFb1: BioMAP Diversity Plus: KF3CT Assay for Transforming growth factor beta 1 (TGFb1) Biomarker Activity (AID 2283072). Particulars: primary human keratinocytes with fibroblasts; actives raise or lower the signal. A digest of the protocol:
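Read-out: ELISA for TGF-b1 in keratinocyte/foreskin fibroblast human skin co-culture, 24 h after dosing; bidirectional curve fit vs DMSO baseline; gain or loss of signal scored.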

Read-out in experiment [12]: C-C motif chemokine 2 (Homo sapiens) (UniProt P13500)
The experiment is described as follows: BSK_KF3CT_MCP1: BioMAP Diversity Plus: KF3CT Assay for Monocyte Chemoattractant Protein 1 (MCP1/CCL2) Biomarker Activity (AID 2283073). Particulars: primary human keratinocytes with fibroblasts; actives raise or lower the signal. A digest of the protocol:
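Keratinocytes and foreskin fibroblasts were co-cultured, dosed with chemical, and sampled 24 h later. MCP-1 was quantified by ELISA, and the endpoint was analyzed with bidirectional fitting using DMSO as negative control.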

Read-out in experiment [13]: Matrix Metallopeptidase 9 (MMP9), MMP9 (gene 4318)
The experiment is described as follows: BSK_KF3CT_MMP9: BioMAP Diversity Plus: KF3CT Assay for Matrix Metallopeptidase 9 (MMP9) Biomarker Activity (AID 2283074).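 On AC50: MMP9 protein level quantified by ELISA in the co-culture.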 Particulars: primary human keratinocytes with fibroblasts; actives raise or lower the signal. A digest of the protocol: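 MMP-9 quantified by ELISA after 24 h chemical treatment of primary human skin keratinocyte/fibroblast co-cultures; gain or loss fitted against DMSO, with parallel SRB staining (0.1% SRB, 560 nm) for overt cytotoxicity.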

Read-out in the next experiment: CD40, CD40 (gene 958)
The experiment is described as follows: BSK_LPS_CD40: BioMAP Diversity Plus: LPS Assay for CD40 Biomarker Activity (AID 2283076). The conditions noted are these: primary human HUVEC with PBMC; actives raise or lower the signal. A digest of the protocol:
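CD40 signal, measured by ELISA, is fitted in both directions relative to DMSO vehicle. The system is an LPS-driven human vascular primary co-culture of endothelial cells and PBMC, sampled 24 h after compound addition.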

Read-out in experiment [14]: E-selectin (Homo sapiens) (UniProt P16581)
The experiment is described as follows: BSK_LPS_Eselectin: BioMAP Diversity Plus: LPS Assay for Eselectin Biomarker Activity (AID 2283077). The conditions noted are these: primary human HUVEC with PBMC; actives raise or lower the signal. A digest of the protocol:
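Signal of E-selectin, detected by ELISA, served as the endpoint; cells were umbilical vein endothelium with PBMC, read 24 h after treatment. DMSO defined baseline, and both increases and decreases were fitted.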

Read-out in experiment [15]: Interleukin-8 (IL8), CXCL8 (gene 3576)
The experiment is described as follows: BSK_LPS_IL8: BioMAP Diversity Plus: LPS Assay for Interleukin-8 (IL8) Biomarker Activity (AID 2283078). Particulars: primary human HUVEC with PBMC; actives raise or lower the signal. A digest of the protocol:
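Endothelial cells and PBMC from human donors are co-cultured, treated with chemicals and LPS, then assayed for IL-8 by ELISA after 24 h. Parallel SRB staining (0.1% SRB after 10% TCA fixation, 560 nm) flags cytotoxicity.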

Experiment [16] is described as follows: BSK_LPS_SRB: Viability Assessment in the BioMAP Diversity Plus: LPS Assay (AID 2283079).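 Further: total protein by sulforhodamine B absorbance as a cytotoxicity measure; measured one day after compound addition; fitted in both directions against DMSO so loss or gain of signal counts.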 Particulars: primary human HUVEC with PBMC. A digest of the protocol:
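Overt cytotoxicity was gauged by sulforhodamine B total-protein staining in a primary human vascular endothelial and mononuclear cell co-culture 24 h post-dosing. Activity was fitted in both directions relative to DMSO.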

Read-out in experiment [17]: Monocyte Chemoattractant Protein-1 (MCP1), CCL2 (gene 6347)
Briefly: BSK_LPS_MCP1: BioMAP Diversity Plus: LPS Assay for Monocyte Chemoattractant Protein-1 (MCP1) Biomarker Activity (AID 2283081).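 On AC50: secreted MCP-1 protein quantified by ELISA in culture supernatant.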 The conditions noted are these: primary human HUVEC with PBMC; actives raise or lower the signal. A digest of the protocol:
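LPS-stimulated HUVEC/PBMC co-culture; chemical, 24 h; MCP-1 by ELISA; bidirectional fit vs DMSO; cytotoxicity via SRB (0.1% stain, 10% TCA fix, 560 nm) in parallel wells.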

Activity calls are given as the source filed them. How the source made its calls: active means hit-call score of the fitted dose curve at least 0.9, where 1 is the maximum; inactive means score below 0.9.

Sequence of E-selectin (Homo sapiens) (P16581 whole entry, looked up): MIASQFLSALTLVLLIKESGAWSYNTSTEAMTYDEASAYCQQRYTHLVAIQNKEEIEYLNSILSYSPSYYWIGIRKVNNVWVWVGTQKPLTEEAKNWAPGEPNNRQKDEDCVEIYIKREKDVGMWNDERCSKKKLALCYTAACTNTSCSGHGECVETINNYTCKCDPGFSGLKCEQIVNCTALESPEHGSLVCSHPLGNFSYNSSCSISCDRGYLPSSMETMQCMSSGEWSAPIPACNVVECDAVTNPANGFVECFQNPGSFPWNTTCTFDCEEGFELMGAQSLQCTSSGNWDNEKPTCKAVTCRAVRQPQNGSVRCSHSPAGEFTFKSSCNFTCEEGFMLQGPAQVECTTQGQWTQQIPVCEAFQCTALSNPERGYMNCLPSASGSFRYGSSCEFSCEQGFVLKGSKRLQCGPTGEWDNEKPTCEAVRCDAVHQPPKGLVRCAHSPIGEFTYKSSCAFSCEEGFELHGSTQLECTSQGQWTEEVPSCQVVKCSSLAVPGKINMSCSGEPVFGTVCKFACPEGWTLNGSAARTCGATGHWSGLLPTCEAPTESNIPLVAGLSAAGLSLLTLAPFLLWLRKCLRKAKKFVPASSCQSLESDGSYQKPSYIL

Take `NC(=O)c1nc(-c2cccc(-c3cc(F)ccc3OCC(F)(F)C(F)(F)F)c2)n[nH]1`: the AC50 in experiment [1] is 35.5 µM (active); in experiment [2], 35 µM (active); in experiment [3] it was 39.5 µM (active); in experiment [4], 35.1 µM (active); in experiment [5], 32.8 µM (active); in experiment [6] it was 35.2 µM (active). The AC50 in [7] is 39.3 µM (active); in experiment [8] it was 37 µM (active); in [9], 41.2 µM (active); in [10], 35 µM (active); in [11], 36.1 µM (active); in [12], 34 µM (active). The AC50 was 39.7 µM (active) in [13]; 22.6 µM (active) with CD40, CD40 (gene 958); 37.7 µM (active) in [14]; 33.7 µM (active) in experiment [15]; 31.6 µM (active) in [16]; 33.6 µM (active) in experiment [17].
As for `CN(C)C(=O)C1(N2CCCCC2)CCN(CC[C@@]2(c3ccc(Cl)c(Cl)c3)CN(C(=O)c3ccccc3)CCO2)CC1`, the AC50 is 24.8 µM (active) in [1]; 33.3 µM (active) in [2]; 29.2 µM (active) in [3]; 14.9 µM (active) in experiment [4]; 12.3 µM (active) in experiment [5]; 35.2 µM (active) in experiment [6]. Besides, the AC50 in [7] was 31.3 µM (active); in experiment [8], 28.4 µM (active); in experiment [9], 34.3 µM (active); in experiment [10] it was 32.7 µM (active); in [11] it was 29.8 µM (active); in experiment [12], 35 µM (active). The AC50 in experiment [13] was 25.5 µM (active); with CD40, CD40 (gene 958), 16.8 µM (active); in experiment [14], 29.2 µM (active); in [15], 25.7 µM (active); in experiment [16], 18.9 µM (active); in [17] it was 25.2 µM (active).
With `CCCCCc1ccc(N)cc1`, the result in [1], in experiment [2], in experiment [3], in experiment [4], in experiment [5] and in [6] was inactive. Moreover, the outcome in [9] is “inactive”; in [11], “inactive”; in experiment [12], “inactive”; with CD40, CD40 (gene 958), “inactive”; in experiment [14], “inactive”; in [15] it was “inactive”. Also, the outcome in experiment [16] and in [17] was inactive. In addition, the half-maximal activity concentration (AC50) in experiment [7] was 22 µM (active); in [8], 24.4 µM (active); in experiment [10] it was 20.8 µM (active); in experiment [13] it was 13.7 µM (active).
In the case of `CCCOC(=O)c1cc(O)c(O)c(O)c1`, the outcome in experiment [1], in [3], in experiment [4], in experiment [5], in experiment [6] and in [7] was inactive. Further, the outcome is “inactive” in experiment [8]; “inactive” in experiment [9]; “inactive” in [12]; “inactive” in [13]; “inactive” in the experiment with CD40, CD40 (gene 958); “inactive” in experiment [14]. Moreover, the outcome in experiment [15], in experiment [16] and in [17] was inactive. Also, the half-maximal activity concentration (AC50) in [2] was 10.8 µM (active); in experiment [10], 1.49 µM (active); in [11] it was 1.53 µM (active).

The record behind these values is PubChem BioAssay (EPA / NIEHS).
